Structures are written as SMILES. Results filed as inconclusive are left out. Activity calls are given as the source filed them. Calls come from the whole dose curve; as a rule, active = well fitted curve in the direction sought with a large enough effect; inconclusive = small, poorly fitted or top-dose-only effect, or another doubt; inactive = no such curve, though single readings can be large; an effect the other way counts as inactive or inconclusive.

Single-stranded DNA cytosine deaminase (Homo sapiens), sequence (Q9GZX7 whole entry, looked up): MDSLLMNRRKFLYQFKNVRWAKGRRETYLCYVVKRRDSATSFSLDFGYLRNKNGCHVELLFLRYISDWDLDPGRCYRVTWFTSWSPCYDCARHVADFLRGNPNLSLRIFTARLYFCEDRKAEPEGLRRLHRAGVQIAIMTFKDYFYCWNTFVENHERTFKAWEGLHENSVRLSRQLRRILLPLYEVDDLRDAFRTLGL

The target of one assay is Protein phosphatase 1D (Homo sapiens) (UniProt O15297). Kind of assay: Rhodamine-PBP qHTS Assay for Modulators of WT P53-Induced Phosphatase 1 (WIP1) (AID 1347425). The conditions noted are these: recombinant WIP1, Rhodamine-PBP phosphate fluorescence, real-time; series mostly up to 57.5 µM. The text has this: Assay Provider (PI): Nathan Coussens Ph.D.
Protein phosphatase 1D (Homo sapiens), sequence (O15297 whole entry, looked up): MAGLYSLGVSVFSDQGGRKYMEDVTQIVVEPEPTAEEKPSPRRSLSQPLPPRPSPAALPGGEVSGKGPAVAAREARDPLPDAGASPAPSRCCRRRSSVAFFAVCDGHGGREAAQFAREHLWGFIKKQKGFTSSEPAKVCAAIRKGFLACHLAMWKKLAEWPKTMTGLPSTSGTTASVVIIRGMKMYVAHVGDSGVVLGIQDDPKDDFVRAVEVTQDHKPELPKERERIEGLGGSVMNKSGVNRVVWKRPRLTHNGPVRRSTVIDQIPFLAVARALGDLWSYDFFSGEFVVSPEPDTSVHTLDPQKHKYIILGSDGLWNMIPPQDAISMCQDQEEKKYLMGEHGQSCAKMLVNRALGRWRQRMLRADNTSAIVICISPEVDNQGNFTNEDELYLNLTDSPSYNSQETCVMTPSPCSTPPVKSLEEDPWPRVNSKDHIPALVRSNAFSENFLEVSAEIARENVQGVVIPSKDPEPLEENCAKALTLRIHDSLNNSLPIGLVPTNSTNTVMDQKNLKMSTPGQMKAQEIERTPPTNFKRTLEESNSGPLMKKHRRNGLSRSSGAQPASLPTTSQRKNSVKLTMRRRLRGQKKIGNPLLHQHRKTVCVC
National Center for Advancing Translational Sciences (NCATS), Rockville, MD
National Institute of Health (NIH), Bethesda, Maryland
WT P53-Induced Phosphatase 1 (WIP1) is a member of the magnesium-dependent serine/threonine protein phosphatase (PPM) family and is induced by P53 in response to DNA damage. In several human cancers, the WIP1 protein is overexpressed, which is generally associated with a worse prognosis. Although WIP1 is an attractive therapeutic target, no potent, selective, and bioactive small-molecule modulator with favorable pharmacokinetics has been reported. Phosphatase enzymes are among the most challenging targets for small molecules because of the difficulty of achieving both modulator selectivity and bioavailability. Another major obstacle has been the availability of robust and physiologically relevant phosphatase assays that are suitable for high-throughput screening.
Here, we describe two orthogonal biochemical WIP1 activity assays that utilize phosphopeptides from native WIP1 substrates. We optimized a RapidFire MS assay to quantify the enzymatically dephosphorylated peptide reaction product in a 384-well format. Additionally, a redshifted Rhodamine-PBP fluorescence assay was optimized in a 1,536-well format to enable real-time WIP1 activity measurements through the detection of the orthogonal reaction product, Pi. We validated these two optimized assays by quantitative high-throughput screening against the National Center for Advancing Translational Sciences (NCATS) Pharmaceutical Collection and used secondary assays to confirm and evaluate inhibitors identified in the primary screen.
SEQUENCE No. (e.g., 1, 2, 3, etc.); […] (e.g., Cells, Incubation, Reagent, etc.); VALUE; DESCRIPTION
1; Reagent; 3 uL; WIP1 (6.7 nM), Rh-PBP (13.3 uM), columns 1-48
3; Library Compounds; 23 nL; NCATS Pharmaceutical Collection, column 5-48
4; Control Compounds; DMSO in column 2, GSK2830371 (57.5 uM, final) in 3-fold serial dilutions in column 3, GSK2830371 (1.15 uM, final) in column 4
5; Time; 1 hr; incubation
6; Detection; fluorescence (f0); ViewLux, excitation filter = 525 nm, emission filter = 598 nm
7; Reagent; 1 uL; VEPP-pS-QETFS (40 uM), columns 2-48
8; Detection; fluorescence (f1); ViewLux, excitation filter = 525 nm, emission filter = 598 nm
NOTES (numbers refer to sequence above)
1 & 2; Black medium binding Greiner 1536-well plates (# 789176-F); assay buffer: 50 mM Tris-HCl pH 7.5, 30 mM MgCl2, 1mM TCEP, 0.1 mM EGTA, 75 ug/mL BSA; dispensed with a BioRaptr liquid handler (Beckman Coulter).
3 & 4; Kalypsys pintool (equipped with 1536 pinhead, Wako USA) transfer. Tip wash sequence: DMSO, methanol, 3 sec vacuum dry.
5; Room temperature incubation.
7; VEPPL-pS-QETFS in assay buffer dispensed with a BioRaptr; final reaction conditions: 5 nM WIP1, 10 uM VEPPL-pS-QETFS, 10 uM Rh-PBP, 50 mM Tris-HCl pH 7.5, 30 mM MgCl2, 1 mM TCEP, 0.1 mM EGTA, 75 ug/mL BSA.
8; Measurement taken at 1 min intervals for 11 min. Delta readout = f1 - f0.
In general terms: In qHTS, concentration-response curves come from the screen itself.
Take `CCCCC(=O)O[C@]1(C(=O)CO)[C@@H](C)C[C@H]2[C@@H]3CCC4=CC(=O)C=C[C@]4(C)[C@@]3(F)[C@@H](O)C[C@@]21C`: the outcome was inactive.
On to `N[C@H]1CN(c2c(F)cc3c(=O)c(C(=O)O)cn(C4C[C@@H]4F)c3c2Cl)CC12CC2` (stereo partly drawn), for which the outcome was inactive.
For the molecule `CC1(C)O[C@@H]2C[C@H]3[C@@H]4CCC5=CC(=O)C=C[C@]5(C)[C@@H]4[C@@H](O)C[C@]3(C)[C@]2(C(=O)CO)O1`, the result was inactive.
`Cc1cn([C@@H]2O[C@H](CO)[C@@H](O)[C@H]2F)c(=O)[nH]c1=O`: the outcome was inactive.
Same read-out and setting: as for `Cc1ccccc1C(=O)Nc1ccc(C(=O)N2CCCC(O)c3cc(Cl)ccc32)c(C)c1` (stereo not drawn), the entry is “inactive”.
In the case of `CCn1c(=O)c2c(nc(C=Cc3ccc(OC)c(OC)c3)n2C)n(CC)c1=O`, the outcome was inactive.
Regarding `Nc1ccn(C2CO[C@H](CO)O2)c(=O)n1` (stereo partly drawn), the result was inactive.

Test system in the next assay: not listed separately
Kind of assay: Validation qHTS assay for inhibitors of Activation Induced Cytidine Deaminase (AID): UDG Counterscreen signal (AID 1347427). The note with it: biochemical UDG counterscreen, fluorescence signal; series mostly up to 115 µM. The method, boiled down:
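Fluorescence at 560 nm excitation, 665 nm emission reports UDG signal after 250 mM NaOH (2x) addition and 30 min. Enzymes (AID 1 uM, UDG 2 U/mL, at 4/3x) preincubated 10 min with compound, then 4 h with 4x 250 nM DJC20/DJC23 substrate at room temperature.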
`CN[C@H](CC(C)C)C(=O)N[C@H]1C(=O)N[C@@H](CC(N)=O)C(=O)N[C@@H]2C(=O)N[C@H]3C(=O)N[C@H](C(=O)N[C@H](C(=O)O)c4cc(O)cc(O)c4-c4cc3ccc4O)[C@H](O)c3ccc(c(Cl)c3)Oc3cc2cc(c3O[C@@H]2O[C@H](CO)[C@@H](O)[C@H](O)[C@@H]2O[C@H]2C[C@](C)(N)[C@H](O)[C@H](C)O2)Oc2ccc(cc2Cl)[C@H]1O`: the outcome was inactive.
In the case of `COc1ccc2cc([S+]([O-])Cc3ncc(C)c(OC)c3C)nc2c1`, the molecule was classed as inactive.
As to `O=c1[nH]c(=O)n([C@H]2C[C@@H](O)[C@@H](CO)O2)cc1C=CBr`, the outcome was inactive.

A further assay concerns the target Single-stranded DNA cytosine deaminase (Homo sapiens) (UniProt Q9GZX7). Kind of assay: Validation qHTS assay for inhibitors of Activation Induced Cytidine Deaminase (AID): AID signal (AID 1347429). The conditions noted are these: Recombinant AID, FRET ssDNA deamination with UDG, fluorescence; series mostly up to 115 µM. The method, boiled down:
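AID+UDG coupled FRET deamination; cpds up to 114 uM final; DJC20/DJC23 substrate, 4 hr RT; NaOH stop, 30 min RT; read Ex 540/Em 590.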
As for `CN[C@H](CC(C)C)C(=O)N[C@H]1C(=O)N[C@@H](CC(N)=O)C(=O)N[C@@H]2C(=O)N[C@H]3C(=O)N[C@H](C(=O)N[C@H](C(=O)O)c4cc(O)cc(O)c4-c4cc3ccc4O)[C@H](O)c3ccc(c(Cl)c3)Oc3cc2cc(c3O[C@@H]2O[C@H](CO)[C@@H](O)[C@H](O)[C@@H]2O[C@H]2C[C@](C)(N)[C@H](O)[C@H](C)O2)Oc2ccc(cc2Cl)[C@H]1O`, the outcome was inactive.
Turning to `COc1ccc2cc([S+]([O-])Cc3ncc(C)c(OC)c3C)nc2c1`, the outcome was inactive.
In the case of `O=c1[nH]c(=O)n([C@H]2C[C@@H](O)[C@@H](CO)O2)cc1C=CBr`, the result was inactive.

Values taken from PubChem BioAssay (NCATS).
